# Measurements published in paper PMC4336329 (PLoS ONE, 2015).
# The whole screen tested about 310,000 compounds, of which about 14,000 (4.5%) showed an effect of 50% or more. The effect is printed as a negative number. The full list was thinned out, with strong results kept by preference.
# Target: human ether-à-go-go-related gene (hERG) potassium channel (human, UniProt Q12809)
# Assay: primary screen, population patch clamp on CHO cells stably expressing hERG; higher = less effect of the substance
# 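Also: peak tail current of the secondary pulse compared with the same well before compound.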
# Sequence of human ether-à-go-go-related gene (hERG) potassium channel (Q12809 whole entry, looked up): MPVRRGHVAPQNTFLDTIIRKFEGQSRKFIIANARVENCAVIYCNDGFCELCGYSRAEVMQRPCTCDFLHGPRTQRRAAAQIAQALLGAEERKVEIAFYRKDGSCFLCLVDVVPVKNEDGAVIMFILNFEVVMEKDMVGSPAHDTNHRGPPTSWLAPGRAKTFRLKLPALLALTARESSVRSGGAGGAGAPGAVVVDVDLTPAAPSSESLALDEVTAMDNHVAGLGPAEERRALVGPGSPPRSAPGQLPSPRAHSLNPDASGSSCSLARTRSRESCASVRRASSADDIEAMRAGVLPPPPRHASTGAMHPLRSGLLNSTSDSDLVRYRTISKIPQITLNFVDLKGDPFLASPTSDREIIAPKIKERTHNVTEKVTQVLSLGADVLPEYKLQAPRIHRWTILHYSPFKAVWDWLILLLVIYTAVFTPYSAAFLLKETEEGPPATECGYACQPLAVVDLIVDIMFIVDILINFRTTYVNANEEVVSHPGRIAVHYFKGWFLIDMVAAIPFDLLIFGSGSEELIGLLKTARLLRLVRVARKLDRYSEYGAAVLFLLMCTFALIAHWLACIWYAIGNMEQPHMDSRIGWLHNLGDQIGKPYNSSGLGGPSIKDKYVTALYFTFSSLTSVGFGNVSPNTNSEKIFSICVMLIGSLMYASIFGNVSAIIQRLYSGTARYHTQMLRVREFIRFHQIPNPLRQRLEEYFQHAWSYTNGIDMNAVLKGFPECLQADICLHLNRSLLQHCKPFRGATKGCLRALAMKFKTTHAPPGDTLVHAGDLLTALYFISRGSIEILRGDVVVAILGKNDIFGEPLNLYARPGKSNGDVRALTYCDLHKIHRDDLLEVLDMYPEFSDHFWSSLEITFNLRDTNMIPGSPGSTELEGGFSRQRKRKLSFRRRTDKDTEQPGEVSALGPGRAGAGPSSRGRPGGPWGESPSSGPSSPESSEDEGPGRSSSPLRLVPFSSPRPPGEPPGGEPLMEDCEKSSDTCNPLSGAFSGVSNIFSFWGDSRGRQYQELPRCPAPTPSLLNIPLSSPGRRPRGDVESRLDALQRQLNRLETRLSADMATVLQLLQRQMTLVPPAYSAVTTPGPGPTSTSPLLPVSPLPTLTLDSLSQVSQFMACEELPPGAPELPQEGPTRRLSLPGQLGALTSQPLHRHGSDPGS
row,SMILES,"hERG current change (%, negative = inhibition) at 10uM [%]"
1,COc1ccc(C(=O)/C(=C\c2ccco2)N2C=CC=CC2=C(C#N)C#N)cc1,-72
2,Cc1ccc(C(=O)C(C)OC(=O)CCN=C2NS(=O)(=O)c3ccccc32)cc1 (stereo not drawn),6.4
3,COC(=O)CCCC(=O)N1CCC(CCC(=O)NCc2ccc(F)cc2)CC1,-24
4,COc1cc(NC(=O)NCC2CCN(Cc3ccc(C)cc3)CC2)cc(OC)c1OC,-0.392
5,CCCN(CC(=O)Nc1ccccc1C)C(=O)c1ccc(N2CCCC2)c([N+](=O)[O-])c1,-41.3
6,Cc1ccc(S(=O)(=O)NNC(=O)c2csnn2)cc1,1.7
7,Cc1nn(Cc2ccc(C(=O)N3N=C(C(F)F)CC3(O)C(F)F)cc2)c(C)c1[N+](=O)[O-] (stereo not drawn),-62.9
8,O=C(Nc1ccccc1Oc1cccnc1)C1CCCN(Cc2ccccc2O)C1 (stereo not drawn),-57.2
9,COc1ccccc1N(C)S(=O)(=O)c1ccc(C(=O)OCC(=O)NCCC2=CCCCC2)cc1,-4.24
10,COc1ccc(-c2csc(N(CCCN(C)C)C(=O)c3ccccc3C)n2)cc1.Cl,-75.1
11,COc1ccc(C(=O)Nn2c(CC(C)C)nc3cc(Cl)ccc3c2=O)c(OC)c1,13.4
12,CCCCOc1ccc(CSC(=N)N)cc1Cl.Cl,-21.9
13,CCCCCc1cc(=O)oc2c(C(CCN(CC)CC)c3ccc(OC)cc3)c(OC)cc(OC)c12 (stereo not drawn),-55.2
14,CC(=O)C1CCN(Cc2ccccc2)CC1,20.5
15,CCCC1=[N+](CC(C)=O)CCn2c(C)ccc21.[Br-],20.1
16,CC1CCCC(NC(=S)Nc2cccc(S(=O)(=O)N(C)C)c2)C1C (stereo not drawn),13.7
17,CC(C)(C)C(=O)Nc1ccccc1C(=O)Nc1ccccn1,3.65
18,Cc1nn(Cc2ccccc2Cl)c(C)c1C(=O)OCC(=O)N1CC(C)OC(C)C1 (stereo not drawn),1.43
19,Cc1ccc2c(cnn2C(=O)CCCC(=O)NC(C)c2ccccc2)c1 (stereo not drawn),-5.97
20,CCOC(=O)CSc1nc(C)cc(C)n1,7.29
21,Cc1ccc(S(=O)(=O)N2CCN(C(=O)CN3CCCC3)C2)cc1,-6.28
22,Cc1ccc(C(=O)NC(=S)NCCN2CCOCC2)cc1,23.3
23,O=C(Cc1coc2cc3c(cc12)CCC3)NC1CCCCCCC1,0.532

row,SMILES,"hERG current change (%, negative = inhibition) at 10uM [%]"
1,O=C(NCc1ccccc1)N1CCC(CO)(Cc2cccc(F)c2)CC1,-12.8
2,CC(C)N(Cc1ccccc1)C(=S)Nc1ccc(F)cc1,-3.42
3,Cc1ccc(NC(=O)c2oc3ccc(S(=O)(=O)N4CCOCC4)cc3c2C)c(C)c1,5.03
4,Cc1nnc2ccc(-c3cccc(NC(=O)c4ccc(Br)o4)c3)nn12,-75.8
5,Cc1cccn2c(=O)c3cc(C(=O)N4CCN(Cc5ccccc5)CC4)sc3nc12,-79.7
6,Cn1c(=O)n(C)c2cc([N+](=O)[O-])c(N3CCN(C(=O)c4cccc(Cl)c4)CC3)cc21,-64.2
7,COc1ccc(N=CC2=C(O)c3ccccc3C2=O)cc1,11.1
8,O=C(NCCc1ccccn1)c1cc(-c2ccc(Cl)cc2)nc2ccccc12,-19.6
9,COc1ccc(OC)c(C2=Nn3c(nnc3-c3ccncc3)SC2)c1,-24.3
10,O=C(CN1CCN(Cc2ccccc2)CC1)Nc1ccc(-n2cnnn2)cc1,-48
11,Cc1ccc(CNC(=O)c2cc(-c3ccccc3)nn2CC2CC(c3cccc([N+](=O)[O-])c3)=NO2)cc1 (stereo not drawn),-8.09
12,COc1ccc(C(=O)NC2CCCCC2)cc1S(=O)(=O)N1CCOCC1,-14.8
13,O=C(c1cnn2c(C(F)F)cc(-c3ccccc3)nc12)N1CCc2ccccc2C1,-15.6
14,COc1cc(OC)cc(C(=O)NCC2CCCN(C(=O)c3oc(C)cc3C)C2)c1 (stereo not drawn),-18.5
15,O=C(NCc1csc2ccccc12)Nc1cc(Cl)cc(Cl)c1,13.6
16,CC(C)c1ccc(NC(=O)C(c2ccccc2)N2CCN(C(=O)c3ccco3)CC2)cc1 (stereo not drawn),-69.8
17,O=C(NCc1ccc2c(c1)OCO2)c1cc(-c2ccncc2)nc2ccccc12,-67
18,CC(C)NC(=O)/C(=C/c1ccco1)c1ccccc1,-2.25
19,NC(=O)COc1ccc(-n2cnnn2)cc1,32.4
20,CC1CCN(C(=S)c2ccc(O)cc2)CC1,-14.1
21,CCOC(=O)C1(CCOc2ccccc2)CCN(Cc2ccc(COC)o2)CC1,-63.7
22,COc1cccc(CN2CCN(Cc3ccon3)CC2CCO)c1 (stereo not drawn),0.227
